Experiment [1] concerns the target Death-associated protein kinase 1 (Homo sapiens) (UniProt P53355). To be noted: at 1 µM.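 Note: each value is a mean inhibition figure.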
Experiment [2] addresses T1, Serine/threonine-protein kinase DCLK2 (Homo sapiens) (UniProt Q8N568).
T1 sequence (whole entry): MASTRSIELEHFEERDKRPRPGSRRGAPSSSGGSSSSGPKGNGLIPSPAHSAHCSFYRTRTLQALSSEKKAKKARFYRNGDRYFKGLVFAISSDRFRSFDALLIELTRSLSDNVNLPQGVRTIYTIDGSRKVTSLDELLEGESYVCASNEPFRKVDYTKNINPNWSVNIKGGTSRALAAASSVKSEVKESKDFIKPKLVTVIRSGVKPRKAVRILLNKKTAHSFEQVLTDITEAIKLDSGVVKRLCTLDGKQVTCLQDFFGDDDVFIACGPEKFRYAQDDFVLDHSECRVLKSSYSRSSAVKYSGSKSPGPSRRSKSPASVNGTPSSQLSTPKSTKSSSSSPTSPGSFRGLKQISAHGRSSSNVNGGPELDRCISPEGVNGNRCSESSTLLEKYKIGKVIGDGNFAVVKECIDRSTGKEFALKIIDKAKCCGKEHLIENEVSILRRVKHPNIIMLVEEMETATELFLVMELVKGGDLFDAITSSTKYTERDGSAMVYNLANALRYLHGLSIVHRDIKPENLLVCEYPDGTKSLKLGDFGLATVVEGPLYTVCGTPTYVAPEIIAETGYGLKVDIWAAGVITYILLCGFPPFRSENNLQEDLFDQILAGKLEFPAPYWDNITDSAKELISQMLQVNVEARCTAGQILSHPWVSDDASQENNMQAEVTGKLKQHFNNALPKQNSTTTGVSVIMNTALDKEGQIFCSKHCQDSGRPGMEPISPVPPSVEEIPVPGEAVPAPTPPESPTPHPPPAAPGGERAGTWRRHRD
To be noted: at 0.1 µM.

Experiment [3] concerns the target T1, Serine/threonine-protein kinase DCLK2 (Homo sapiens). The conditions noted are these: at 1 µM.
Experiment [4] deals with MAP kinase-activated protein kinase 2 (Homo sapiens) (UniProt P49137). The conditions noted are these: at 0.1 µM.
Chain of MAP kinase-activated protein kinase 2 (Homo sapiens) (P49137 whole entry, looked up): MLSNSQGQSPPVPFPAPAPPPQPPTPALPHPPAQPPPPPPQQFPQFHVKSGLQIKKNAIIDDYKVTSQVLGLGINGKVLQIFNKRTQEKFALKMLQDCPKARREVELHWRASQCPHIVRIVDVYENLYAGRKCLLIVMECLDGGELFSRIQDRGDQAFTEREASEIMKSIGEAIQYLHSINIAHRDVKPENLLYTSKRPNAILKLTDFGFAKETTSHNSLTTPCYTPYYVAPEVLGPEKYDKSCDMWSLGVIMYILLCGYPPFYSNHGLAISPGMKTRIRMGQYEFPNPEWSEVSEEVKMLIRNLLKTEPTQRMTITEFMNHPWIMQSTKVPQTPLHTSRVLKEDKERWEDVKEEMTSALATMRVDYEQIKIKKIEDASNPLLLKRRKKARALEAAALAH
For experiment [5] the target is unchanged. To be noted: at 1 µM.
In experiment [6] the target is MAP kinase-activated protein kinase 3 (Homo sapiens) (UniProt Q16644). The conditions noted are these: at 0.1 µM.
Chain of MAP kinase-activated protein kinase 3 (Homo sapiens) (Q16644 whole entry, looked up): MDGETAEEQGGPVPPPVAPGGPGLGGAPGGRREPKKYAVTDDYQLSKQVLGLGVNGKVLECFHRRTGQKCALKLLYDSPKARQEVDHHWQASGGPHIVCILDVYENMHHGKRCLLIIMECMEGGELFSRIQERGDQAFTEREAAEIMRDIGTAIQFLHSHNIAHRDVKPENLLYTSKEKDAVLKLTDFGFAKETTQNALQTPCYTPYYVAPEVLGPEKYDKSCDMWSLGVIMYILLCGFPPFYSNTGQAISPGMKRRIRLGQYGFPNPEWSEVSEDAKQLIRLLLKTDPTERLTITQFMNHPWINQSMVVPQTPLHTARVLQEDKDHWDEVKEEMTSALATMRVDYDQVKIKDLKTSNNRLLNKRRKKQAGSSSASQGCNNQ
Experiment [7] has the same target. To be noted: at 1 µM.
Experiment [8] deals with Serine/threonine-protein kinase MARK1 (Homo sapiens) (UniProt Q9P0L2). The conditions noted are these: at 0.1 µM.
Chain of Serine/threonine-protein kinase MARK1 (Homo sapiens) (Q9P0L2 whole entry, looked up): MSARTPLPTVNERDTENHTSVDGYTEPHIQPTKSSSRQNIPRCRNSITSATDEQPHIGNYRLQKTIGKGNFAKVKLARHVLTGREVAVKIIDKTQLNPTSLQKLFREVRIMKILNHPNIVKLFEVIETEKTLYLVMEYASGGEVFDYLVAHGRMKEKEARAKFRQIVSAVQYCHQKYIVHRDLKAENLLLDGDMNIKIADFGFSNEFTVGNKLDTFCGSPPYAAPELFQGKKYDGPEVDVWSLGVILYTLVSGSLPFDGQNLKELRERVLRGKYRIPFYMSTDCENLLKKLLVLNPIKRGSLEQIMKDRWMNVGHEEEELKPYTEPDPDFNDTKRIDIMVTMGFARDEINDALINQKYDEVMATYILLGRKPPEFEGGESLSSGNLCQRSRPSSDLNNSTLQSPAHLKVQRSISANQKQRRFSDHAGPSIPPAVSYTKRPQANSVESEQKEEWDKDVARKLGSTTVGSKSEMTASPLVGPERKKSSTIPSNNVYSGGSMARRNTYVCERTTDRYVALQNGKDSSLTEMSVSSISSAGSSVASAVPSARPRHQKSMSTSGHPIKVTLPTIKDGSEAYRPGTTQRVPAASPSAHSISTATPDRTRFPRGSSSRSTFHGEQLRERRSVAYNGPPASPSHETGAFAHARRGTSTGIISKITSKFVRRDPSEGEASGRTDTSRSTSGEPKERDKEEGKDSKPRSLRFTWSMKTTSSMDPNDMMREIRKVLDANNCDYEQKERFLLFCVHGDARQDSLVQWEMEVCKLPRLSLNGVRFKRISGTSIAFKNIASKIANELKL
For experiment [9] the target is unchanged. The conditions noted are these: at 1 µM.
For experiment [10], the target named is MAP/microtubule affinity-regulating kinase 3 (Homo sapiens) (UniProt P27448). To be noted: at 0.1 µM.
Chain of MAP/microtubule affinity-regulating kinase 3 (Homo sapiens) (P27448 whole entry, looked up): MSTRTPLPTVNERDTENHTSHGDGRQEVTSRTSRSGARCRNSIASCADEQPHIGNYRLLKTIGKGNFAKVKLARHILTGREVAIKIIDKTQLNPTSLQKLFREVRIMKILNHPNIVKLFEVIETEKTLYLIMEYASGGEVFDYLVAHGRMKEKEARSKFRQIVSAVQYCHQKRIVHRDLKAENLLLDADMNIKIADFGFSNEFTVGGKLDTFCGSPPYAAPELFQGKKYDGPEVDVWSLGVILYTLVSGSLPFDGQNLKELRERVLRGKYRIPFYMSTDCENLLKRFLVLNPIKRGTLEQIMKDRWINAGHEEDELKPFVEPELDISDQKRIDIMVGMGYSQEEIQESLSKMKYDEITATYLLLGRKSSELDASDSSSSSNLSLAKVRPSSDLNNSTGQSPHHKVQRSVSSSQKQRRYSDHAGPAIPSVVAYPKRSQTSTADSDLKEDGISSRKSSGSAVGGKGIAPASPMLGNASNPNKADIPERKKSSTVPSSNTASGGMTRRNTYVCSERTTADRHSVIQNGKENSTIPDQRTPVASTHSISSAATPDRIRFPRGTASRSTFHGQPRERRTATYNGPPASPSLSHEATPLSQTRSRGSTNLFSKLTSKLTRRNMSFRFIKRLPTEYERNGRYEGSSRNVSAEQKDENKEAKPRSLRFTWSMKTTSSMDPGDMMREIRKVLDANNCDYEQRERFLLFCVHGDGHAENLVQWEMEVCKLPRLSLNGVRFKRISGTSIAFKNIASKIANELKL
For experiment [11] the target is unchanged. The conditions noted are these: at 1 µM.
The target in experiment [12] is T2, MAP/microtubule affinity-regulating kinase 4 (Homo sapiens) (UniProt Q96L34).
T2 sequence (whole entry): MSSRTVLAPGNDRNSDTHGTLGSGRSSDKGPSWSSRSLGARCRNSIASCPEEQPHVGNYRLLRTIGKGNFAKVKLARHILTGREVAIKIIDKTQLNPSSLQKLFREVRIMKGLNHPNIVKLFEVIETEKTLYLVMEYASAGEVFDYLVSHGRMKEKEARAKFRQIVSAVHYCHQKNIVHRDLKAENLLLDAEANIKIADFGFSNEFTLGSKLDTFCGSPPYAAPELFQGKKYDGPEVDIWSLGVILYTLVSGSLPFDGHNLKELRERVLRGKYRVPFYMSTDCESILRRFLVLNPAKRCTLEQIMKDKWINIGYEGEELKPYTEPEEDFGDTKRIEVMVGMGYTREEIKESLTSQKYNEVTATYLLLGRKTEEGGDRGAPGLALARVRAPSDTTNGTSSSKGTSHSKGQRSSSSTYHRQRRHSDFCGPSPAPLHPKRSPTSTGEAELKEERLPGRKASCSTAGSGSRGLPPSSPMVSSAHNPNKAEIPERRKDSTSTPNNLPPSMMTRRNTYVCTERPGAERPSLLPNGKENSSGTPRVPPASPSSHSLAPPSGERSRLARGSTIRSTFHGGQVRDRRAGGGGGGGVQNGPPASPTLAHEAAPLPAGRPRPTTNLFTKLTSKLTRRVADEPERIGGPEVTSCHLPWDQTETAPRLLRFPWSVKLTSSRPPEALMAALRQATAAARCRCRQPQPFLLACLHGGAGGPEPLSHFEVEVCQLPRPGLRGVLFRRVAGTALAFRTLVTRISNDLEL
To be noted: at 0.1 µM.

Experiment [13] addresses T2, MAP/microtubule affinity-regulating kinase 4 (Homo sapiens). To be noted: at 1 µM.
The target in experiment [14] is Maternal embryonic leucine zipper kinase (Homo sapiens) (UniProt Q14680). The conditions noted are these: at 0.1 µM.
Chain of Maternal embryonic leucine zipper kinase (Homo sapiens) (Q14680 whole entry, looked up): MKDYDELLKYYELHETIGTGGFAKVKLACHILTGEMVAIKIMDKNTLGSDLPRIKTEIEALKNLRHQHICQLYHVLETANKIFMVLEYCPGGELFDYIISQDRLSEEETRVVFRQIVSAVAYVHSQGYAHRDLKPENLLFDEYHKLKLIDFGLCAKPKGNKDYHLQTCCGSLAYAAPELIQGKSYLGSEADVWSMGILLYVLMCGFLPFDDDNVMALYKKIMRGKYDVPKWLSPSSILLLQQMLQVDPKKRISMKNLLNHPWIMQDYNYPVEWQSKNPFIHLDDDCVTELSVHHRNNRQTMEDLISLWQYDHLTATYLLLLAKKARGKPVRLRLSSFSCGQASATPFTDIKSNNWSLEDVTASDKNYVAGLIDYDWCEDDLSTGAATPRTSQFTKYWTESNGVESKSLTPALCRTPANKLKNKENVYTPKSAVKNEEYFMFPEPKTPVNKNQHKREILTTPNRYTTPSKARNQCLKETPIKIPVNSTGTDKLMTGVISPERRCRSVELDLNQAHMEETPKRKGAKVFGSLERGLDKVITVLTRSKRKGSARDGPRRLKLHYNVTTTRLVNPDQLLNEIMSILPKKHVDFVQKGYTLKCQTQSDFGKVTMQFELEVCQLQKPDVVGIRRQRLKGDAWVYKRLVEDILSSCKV
The target is the same in experiment [15]. To be noted: at 1 µM.
For experiment [16], the target named is MAP kinase-interacting serine/threonine-protein kinase 1 (Homo sapiens) (UniProt Q9BUB5). The conditions noted are these: at 0.1 µM.
Chain of MAP kinase-interacting serine/threonine-protein kinase 1 (Homo sapiens) (Q9BUB5 whole entry, looked up): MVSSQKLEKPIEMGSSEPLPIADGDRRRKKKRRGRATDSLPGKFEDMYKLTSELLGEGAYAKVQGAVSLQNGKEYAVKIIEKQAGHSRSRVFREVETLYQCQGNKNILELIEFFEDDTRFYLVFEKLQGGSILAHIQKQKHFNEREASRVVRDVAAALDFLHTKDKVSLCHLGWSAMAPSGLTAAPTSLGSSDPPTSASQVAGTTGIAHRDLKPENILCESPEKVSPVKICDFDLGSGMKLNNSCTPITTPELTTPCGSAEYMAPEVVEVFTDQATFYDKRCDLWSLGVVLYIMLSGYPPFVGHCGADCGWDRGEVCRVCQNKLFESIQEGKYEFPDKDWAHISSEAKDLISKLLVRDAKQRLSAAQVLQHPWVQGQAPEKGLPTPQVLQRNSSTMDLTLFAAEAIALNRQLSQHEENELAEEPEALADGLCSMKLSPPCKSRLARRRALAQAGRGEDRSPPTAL
Experiment [17] shares this target. The conditions noted are these: at 1 µM.
Experiment [18] addresses MAP kinase-interacting serine/threonine-protein kinase 2 (Homo sapiens) (UniProt Q9HBH9). The conditions noted are these: at 0.1 µM.
Experiment [19] has the same target. To be noted: at 1 µM.
The target of experiment [20] is Serine/threonine-protein kinase MARK2 (Homo sapiens) (UniProt Q7KZI7). The conditions noted are these: at 0.1 µM.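 Note: mean percent inhibition of PAR-1Balpha kinase activity, reported from the GSK PKIS screen.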
Chain of Serine/threonine-protein kinase MARK2 (Homo sapiens) (Q7KZI7 whole entry): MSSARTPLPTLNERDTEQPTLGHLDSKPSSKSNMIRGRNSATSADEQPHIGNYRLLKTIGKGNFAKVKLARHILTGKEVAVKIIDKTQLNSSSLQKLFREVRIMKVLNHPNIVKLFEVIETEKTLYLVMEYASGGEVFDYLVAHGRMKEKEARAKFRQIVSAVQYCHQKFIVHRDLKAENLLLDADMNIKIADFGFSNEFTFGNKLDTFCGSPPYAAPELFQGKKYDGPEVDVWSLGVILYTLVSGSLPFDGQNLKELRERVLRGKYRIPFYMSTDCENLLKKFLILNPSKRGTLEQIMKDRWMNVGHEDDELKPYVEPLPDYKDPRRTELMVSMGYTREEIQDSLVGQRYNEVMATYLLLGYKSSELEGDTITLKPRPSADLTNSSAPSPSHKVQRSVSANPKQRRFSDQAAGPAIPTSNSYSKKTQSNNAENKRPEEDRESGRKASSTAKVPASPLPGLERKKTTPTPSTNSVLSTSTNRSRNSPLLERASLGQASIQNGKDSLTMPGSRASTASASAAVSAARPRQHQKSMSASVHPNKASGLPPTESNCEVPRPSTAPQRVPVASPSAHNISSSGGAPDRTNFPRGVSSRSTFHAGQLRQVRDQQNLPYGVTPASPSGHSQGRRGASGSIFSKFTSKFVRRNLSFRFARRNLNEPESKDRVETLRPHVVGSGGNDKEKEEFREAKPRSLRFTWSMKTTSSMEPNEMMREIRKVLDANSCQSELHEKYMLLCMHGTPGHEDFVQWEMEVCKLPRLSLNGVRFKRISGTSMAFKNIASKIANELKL

The structures appear in SMILES notation. Values joined by “and” are separate entries in the source; they are usually repeats but may differ in a detail not shown here. Equal values may be shown once.

Chain of MAP kinase-interacting serine/threonine-protein kinase 2 (Homo sapiens) (Q9HBH9 whole entry, looked up): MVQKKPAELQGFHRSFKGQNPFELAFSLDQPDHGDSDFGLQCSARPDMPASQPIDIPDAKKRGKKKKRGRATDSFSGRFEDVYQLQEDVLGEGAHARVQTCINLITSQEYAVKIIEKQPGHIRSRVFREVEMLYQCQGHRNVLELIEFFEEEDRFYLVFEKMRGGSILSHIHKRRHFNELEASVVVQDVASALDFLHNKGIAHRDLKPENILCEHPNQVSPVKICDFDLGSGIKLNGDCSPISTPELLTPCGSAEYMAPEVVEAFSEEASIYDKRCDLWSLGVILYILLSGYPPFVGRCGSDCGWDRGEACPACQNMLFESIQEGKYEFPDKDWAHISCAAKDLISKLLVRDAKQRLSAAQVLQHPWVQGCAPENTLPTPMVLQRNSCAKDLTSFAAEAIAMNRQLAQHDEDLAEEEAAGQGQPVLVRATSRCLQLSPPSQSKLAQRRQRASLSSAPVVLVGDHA

In general, inhibition refers to the drop in the measured response relative to a control, in per cent. For the compound `CN1CCN(Cc2ccc(-c3cc4ncnc(Nc5ccc(OCc6cccc(F)c6)c(Cl)c5)c4s3)o2)CC1`, the inhibition is 8.26% and 8.39% in experiment [1]; -1.96% and 1.28% in experiment [2]; -0.55% and 0.13% in [3]; 3.34% and 2.08% in experiment [4]; 3.32% and 2.11% in experiment [5]; 10.6% and 4.26% in experiment [6]. The inhibition in experiment [7] was 13% and 4.01%; in [8], 2.62% and 3.44%; in [9], 6.17% and 6%; in experiment [10], 1.67% and 1.64%; in experiment [11], 2.84% and 0.44%; in experiment [12], 1.62% and 1.87%. In addition, the inhibition is 3.52% and 3.32% in [13]; 4.83% and 3.2% in experiment [14]; 6.62% and 9.42% in [15]; 3.21% and 7.2% in experiment [16]; 18.6% and 22% in [17]; -0.2% and 3.49% in experiment [18]. The inhibition is 9.13% and 14.2% in [19]; 0.8% and 0.26% in experiment [20].
Turning to `CS(=O)(=O)CCNCc1ccoc1-c1ccc2ncnc(Nc3ccc(OCc4ccccc4)cc3)c2c1`, the inhibition was -0.75% in experiment [1]; -1.49% in experiment [2]; -0.03% in experiment [3]; -0.61% in [4]; -0.91% in [5]; 0.57% in [6]. Also, the inhibition in [7] was 0.18%; in experiment [8], -0.89%; in experiment [9], 1.23%; in experiment [10], -2.66%; in experiment [11], -1.52%; in [12] it was -0.56%. In addition, the inhibition is -0.4% in [13]; -0.71% in experiment [14]; -0.61% in experiment [15]; 2% in [16]; 4.19% in experiment [17]; 0.34% in experiment [18]. The inhibition in [19] is 5.82%; in experiment [20], -1.43%.
With `O=C(O[C@H]1CN[C@H](C#Cc2cc3ncnc(Nc4ccc5c(ccn5Cc5cc(F)ccc5F)c4)c3s2)C1)N1CCOCC1`, the inhibition is -3.4% in experiment [1]; 1.07% in experiment [2]; -1.18% in experiment [3]; -0.3% in experiment [4]; -1.2% in experiment [5]; -1.09% in experiment [6]. Besides, the inhibition in experiment [7] is -1.03%; in [8], 4.09%; in experiment [9] it was 3.3%; in experiment [10] it was 1.37%; in [11], 1.49%; in [12], 2.82%. Further, the inhibition in [13] was 0.75%; in experiment [14] it was 5.51%; in [15] it was 5.23%; in [16], 2.17%; in experiment [17], 5.94%; in experiment [18], 1.3%. Besides, the inhibition is 1.83% in experiment [19] and 0.88% in [20].
Consider `NC(=O)c1ccc2c(-c3ccnc(NCCCO)n3)c(-c3ccc(F)cc3)nn2c1`, for which the inhibition in experiment [1] is 15.1%; in [2], 1.81%; in [3], 1.24%; in experiment [4], 5.03%; in [5] it was 5.02%; in [6], 39.7%. Further, the inhibition amounted to 43.4% in experiment [7]; 4.33% in [8]; 4.69% in [9]; 4.33% in [10]; 21.9% in [11]; 1.93% in [12]. Also, the inhibition was 2.67% in experiment [13]; 6.11% in [14]; 6.85% in experiment [15]; 4.56% in [16]; 13.4% in experiment [17]; 3.16% in experiment [18]. Further, the figures for the inhibition in experiment [19] and in [20] were 7.35% and 1.93%, respectively.
Turning to `COc1cc(N2CCN(C(C)C)CC2)ccc1Nc1nc(Nc2cccc(F)c2C(=O)O)c2cc[nH]c2n1`, the inhibition in experiment [1] was found to be 2.32%; in [2], 0.91%; in experiment [3] it was 1.63%; in experiment [4], 2.14%; in experiment [5], 1.32%; in [6], 4.39%. Also, the inhibition in [7] was 4.68%; in experiment [8], 3.19%; in [9], 8.61%; in experiment [10] it was 4.95%; in experiment [11], 4.97%; in experiment [12] it was 1.88%. The inhibition in experiment [13] stood at 5.09%; in experiment [14], 2.86%; in [15], 7.68%; in [16], 3.1%; in experiment [17] it was 5.88%; in [18], 1.57%. The inhibition in experiment [19] was 5.1%; in experiment [20], 1.11%.
For `OCCCNc1nccc(-c2c(-c3ccc(F)cc3)nn3cc(C(F)(F)F)ccc23)n1`, the inhibition in experiment [1] was 1.04%; in [2], 0.89%; in experiment [3] it was 2.29%; in experiment [4], 0.94%; in experiment [5] it was 0.71%; in experiment [6], 30.2%. Also, the inhibition in experiment [7] was 36.3%; in [8], 0.69%; in [9] it was 3.09%; in experiment [10] it was 0.94%; in experiment [11] it was 3.84%; in experiment [12] it was 0.24%. Also, the inhibition was 2.09% in experiment [13]; 0.52% in experiment [14]; 2.27% in experiment [15]; 2.61% in [16]; 6.2% in experiment [17]; 2.75% in experiment [18]. For the same compound, the inhibition in experiment [19] is 3.6%; in experiment [20], -1.06%.
`NS(=O)(=O)c1ccc(N/N=C2\C(=O)Nc3ccc(C(=O)NCc4ccncc4)cc32)cc1`: the inhibition in experiment [1] came out at 4.92%; in experiment [2], 3.49%; in experiment [3], 0.04%; in experiment [4], 2.73%; in experiment [5] it was 3.71%; in [6], 4.05%. Also, the inhibition in [7] was 2.16%; in experiment [8], 7.5%; in experiment [9], 40.7%; in [10] it was 4.2%; in [11], 34.4%; in experiment [12], 4.76%. For the same compound, the inhibition in experiment [13] turned out to be 33.7%; in [14] it was 49.6%; in experiment [15], 90.6%; in [16], 2.18%; in [17] it was 10.9%; in [18], 1.66%. Also, the values for the inhibition in [19] and in experiment [20] were 6.27% and 0.88%, respectively.

(Values after ChEMBL document CHEMBL1961873, “Compounds: GSK PKIS; Assays: Nanosyn kinase panel” (2012).)
